# Test results taken from PubChem BioAssay (NCI).
# This is part of a sample that, as a whole, favours compounds with a hit. Of some 79,000 tested, about 15% had one in any assay. Unmarked numbers belong to inactive results. Calls of active or inactive are those of the source. No stated cut-off is given here; in the data, active means growth inhibition above about 70%; inactive means the rest.
# Key:
# [1] = NCI Yeast Anticancer Drug Screen. Data for the rad52 strain (AID 147);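 further: 0% = growth of vehicle-treated control cultures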; settings: S. cerevisiae rad52 mutant growth inhibition, active compounds read high
# How it was run: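 DNA repair-defective yeast; compound exposure; growth scored against vehicle controls.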
# [2] = NCI Yeast Anticancer Drug Screen. Data for the wt1 strain (AID 149);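 further: 0% = growth of vehicle-treated wt1 cultures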; settings: S. cerevisiae wt1 strain (SPY 50644) growth inhibition, active compounds read high
# How it was run: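 Vehicle-normalised growth inhibition; strain wt1; compound exposure.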
# [3] = NCI Yeast Anticancer Drug Screen. Data for the rad50EPP+ strain (AID 151);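 further: 0% = growth of vehicle-treated control cultures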; settings: S. cerevisiae rad50 mutant strain, active compounds read high
# How it was run: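 rad50EPP+ yeast treated with test compounds. Readout: growth vs vehicle control.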
# [4] = NCI Yeast Anticancer Drug Screen. Data for the mgt1 strain (AID 153); settings: S. cerevisiae mgt1 mutant growth inhibition, active compounds read high
# How it was run: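 Growth inhibition relative to vehicle controls was scored for the mgt1 yeast strain after compound exposure.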
# [5] = NCI Yeast Anticancer Drug Screen. Data for the rad50 strain (AID 155);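 further: 0% = growth of vehicle-only cultures of the same strain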; settings: S. cerevisiae rad50 strain growth inhibition, active compounds read high
# How it was run: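 A DNA repair-deficient yeast mutant serves as the test organism; compound-induced growth inhibition is calculated against vehicle-treated cells.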
# [6] = NCI Yeast Anticancer Drug Screen. Data for the mec2-1 strain (AID 157); settings: S. cerevisiae mec2-1 strain, active compounds read high
# How it was run: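 Growth inhibition is read against vehicle-treated controls after compound exposure of the mec2-1 yeast strain, which is defective in DNA damage repair or cell cycle control.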
# [7] = NCI Yeast Anticancer Drug Screen. Data for the rad14 strain (AID 159);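 further: 0% = growth of vehicle-treated control cultures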; settings: S. cerevisiae rad14 strain growth inhibition, active compounds read high
# How it was run: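 Vehicle-treated cultures served as the baseline for growth inhibition of a DNA repair-mutant yeast strain exposed to each compound.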
# [8] = NCI Yeast Anticancer Drug Screen. Data for the sgs1 mgt1 strain (AID 161);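 further: 0% = growth of cultures given vehicle only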; settings: S. cerevisiae sgs1 mgt1 strain, active compounds read high
# How it was run: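 Percent growth inhibition was derived by comparing compound-exposed mutant yeast with vehicle-exposed cultures. The strain carries alterations in DNA damage repair.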
# [9] = NCI Yeast Anticancer Drug Screen. Data for the CLN2oe strain (AID 163);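 further: 0% = growth of vehicle-only control cultures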; settings: S. cerevisiae CLN2oe strain, active compounds read high
# How it was run: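 Compound-treated yeast; growth vs vehicle ctrl = % inhibition. Genetically altered strain (cell-cycle control).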
# [10] = NCI Yeast Anticancer Drug Screen. Data for the cln2 rad14 strain (AID 165);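 further: 0% = growth equal to vehicle treated cultures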; settings: S. cerevisiae cln2 rad14 strain, active compounds read high
# How it was run: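 Growth inhibition, relative to vehicle-treated controls, is the read-out. The test organism is a yeast strain with defined genetic alterations, cln2 rad14.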
# [11] = NCI Yeast Anticancer Drug Screen. Data for the bub3 strain (AID 167); settings: S. cerevisiae bub3 mutant strain, active compounds read high
# How it was run: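 Inhibition values come from growth of compound-treated mutant yeast normalised to vehicle-treated controls.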
# [12] = at 5.0 µM (retest, dose inferred, filed as 0.5)
# [13] = at 50.0 µM (retest, dose inferred, filed as 5.0)
structure (smiles),measurement,setting,value
O=C(/N=N/C(=O)Oc1ccccc1)Oc1ccccc1,growth inhibition,[1]; at 1.2 µM,-49%
same,growth inhibition,[1]; at 3.7 µM,-54%
same,growth inhibition,[1]; at 11.0 µM,-52%
same,growth inhibition,[1]; at 33.0 µM,-38%
same,growth inhibition,[1]; at 100.0 µM,24%
same,growth inhibition,[2]; at 1.2 µM,-57%
same,growth inhibition,[2]; at 3.7 µM,-51%
same,growth inhibition,[2]; at 11.0 µM,-46%
same,growth inhibition,[2]; at 33.0 µM,-32%
same,growth inhibition,[2]; at 100.0 µM,37%
same,growth inhibition,[3]; at 1.2 µM,-87%
same,growth inhibition,[3]; at 3.7 µM,-110%
same,growth inhibition,[3]; at 11.0 µM,-106%
same,growth inhibition,[3]; at 33.0 µM,-46%
same,growth inhibition,[3]; at 100.0 µM,-82%
same,growth inhibition,[4]; at 1.2 µM,-61%
same,growth inhibition,[4]; at 3.7 µM,-61%
same,growth inhibition,[4]; at 11.0 µM,-63%
same,growth inhibition,[4]; at 33.0 µM,-29%
same,growth inhibition,[4]; at 100.0 µM,57%
same,growth inhibition,[5]; at 1.2 µM,-81%
same,growth inhibition,[5]; at 3.7 µM,-66%
same,growth inhibition,[5]; [12],30%
same,growth inhibition,[5]; at 11.0 µM,-107%
same,growth inhibition,[5]; at 33.0 µM,-40%
same,growth inhibition,[5]; [13],96% (active)
same,growth inhibition,[5]; at 50.0 µM,56.4%
same,growth inhibition,[5]; at 100.0 µM,45%
same,growth inhibition,[6]; at 1.2 µM,-97%
same,growth inhibition,[6]; at 3.7 µM,-47%
same,growth inhibition,[6]; [12],53%
same,growth inhibition,[6]; at 11.0 µM,-87%
same,growth inhibition,[6]; at 33.0 µM,-52%
same,growth inhibition,[6]; [13],97% (active)
same,growth inhibition,[6]; at 50.0 µM,8.5%
same,growth inhibition,[6]; at 100.0 µM,-16%
same,growth inhibition,[7]; at 1.2 µM,-26%
same,growth inhibition,[7]; at 3.7 µM,-26%
same,growth inhibition,[7]; at 11.0 µM,-10%
same,growth inhibition,[7]; at 33.0 µM,-15%
same,growth inhibition,[7]; at 100.0 µM,5%
same,growth inhibition,[8]; [12],-29%
same,growth inhibition,[8]; [13],39%
same,growth inhibition,[8]; at 50.0 µM,48.6%
same,growth inhibition,[9]; at 1.2 µM,9%
same,growth inhibition,[9]; at 3.7 µM,22%
same,growth inhibition,[9]; at 11.0 µM,16%
same,growth inhibition,[9]; at 33.0 µM,40%
same,growth inhibition,[9]; at 100.0 µM,40%
same,growth inhibition,[10]; [12],5%
same,growth inhibition,[10]; [13],59%
same,growth inhibition,[10]; at 50.0 µM,43.6%
same,growth inhibition,[11]; at 1.2 µM,-25%
same,growth inhibition,[11]; at 3.7 µM,-29%
same,growth inhibition,[11]; [12],50%
same,growth inhibition,[11]; at 11.0 µM,-17%
same,growth inhibition,[11]; at 33.0 µM,2%
same,growth inhibition,[11]; [13],69%
same,growth inhibition,[11]; at 50.0 µM,55%
same,growth inhibition,[11]; at 100.0 µM,65%
